Legend:
Assay in all cases: log2 ratio of Biotin-Ahx-Ub-VS probe labelling (fragment/DMSO); higher = less target engagement (more negative = stronger competition), active = hit call of the paper (q ≤ 0.05, log2 ratio ≤ -1)
Conditions in all cases: compound concentration: 200 uM; treatment time: 3 h
[1] = molecular target: USP34 (UniProt Q70CQ2)
Method in brief: (§1)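 Labelling with Biotin-Ahx-Ub-VS (0.5 µM final, 1 h) followed a 3 h triplicate treatment of HEK293T lysate (495 µg per sample, Tris/CHAPS/IGEPAL buffer with protease inhibitors) with fragment at 200 µM or vehicle. Labelled DUBs were NeutrAvidin-enriched, digested with LysC and trypsin, and run by diaPASEF LC-MS/MS. The values, average log2 fragment/vehicle ratios by unpaired t-test, come from global-median-normalised Spectronaut label-free quantities. Proteins with ≥2 unique peptides were used.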

[2] = molecular target: T1, USP36 (UniProt Q9P275)
T1 sequence (whole entry): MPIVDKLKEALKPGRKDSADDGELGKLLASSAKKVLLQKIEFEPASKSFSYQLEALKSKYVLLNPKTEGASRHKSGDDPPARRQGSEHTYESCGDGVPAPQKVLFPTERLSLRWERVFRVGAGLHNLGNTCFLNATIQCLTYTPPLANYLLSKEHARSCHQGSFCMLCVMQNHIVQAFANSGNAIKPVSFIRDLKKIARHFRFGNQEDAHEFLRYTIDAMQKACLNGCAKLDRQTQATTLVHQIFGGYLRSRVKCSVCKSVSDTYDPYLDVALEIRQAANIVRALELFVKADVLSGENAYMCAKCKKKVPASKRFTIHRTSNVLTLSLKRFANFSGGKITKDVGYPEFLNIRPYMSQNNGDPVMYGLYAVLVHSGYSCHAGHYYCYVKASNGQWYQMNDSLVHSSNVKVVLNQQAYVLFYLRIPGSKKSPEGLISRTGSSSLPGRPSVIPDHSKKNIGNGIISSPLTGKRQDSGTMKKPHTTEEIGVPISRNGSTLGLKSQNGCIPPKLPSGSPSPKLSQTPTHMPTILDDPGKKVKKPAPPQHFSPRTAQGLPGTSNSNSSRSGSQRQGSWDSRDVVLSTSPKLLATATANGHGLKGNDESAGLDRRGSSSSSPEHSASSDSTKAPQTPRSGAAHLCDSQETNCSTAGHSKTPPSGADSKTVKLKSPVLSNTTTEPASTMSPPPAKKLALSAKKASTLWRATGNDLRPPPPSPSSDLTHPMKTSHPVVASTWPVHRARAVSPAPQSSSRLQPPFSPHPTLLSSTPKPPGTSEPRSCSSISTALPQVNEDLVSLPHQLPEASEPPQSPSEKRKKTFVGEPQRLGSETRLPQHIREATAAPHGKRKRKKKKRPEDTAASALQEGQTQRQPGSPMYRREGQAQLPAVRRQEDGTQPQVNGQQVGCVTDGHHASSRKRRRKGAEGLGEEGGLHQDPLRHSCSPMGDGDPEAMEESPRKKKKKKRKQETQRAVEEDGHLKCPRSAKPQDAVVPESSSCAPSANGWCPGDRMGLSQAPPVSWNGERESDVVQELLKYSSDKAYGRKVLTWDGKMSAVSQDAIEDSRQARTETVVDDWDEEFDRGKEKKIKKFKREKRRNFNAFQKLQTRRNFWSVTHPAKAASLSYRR
Method in brief: as §1

[3] = molecular target: T2, USP38 (UniProt Q8NB14)
T2 sequence (whole entry): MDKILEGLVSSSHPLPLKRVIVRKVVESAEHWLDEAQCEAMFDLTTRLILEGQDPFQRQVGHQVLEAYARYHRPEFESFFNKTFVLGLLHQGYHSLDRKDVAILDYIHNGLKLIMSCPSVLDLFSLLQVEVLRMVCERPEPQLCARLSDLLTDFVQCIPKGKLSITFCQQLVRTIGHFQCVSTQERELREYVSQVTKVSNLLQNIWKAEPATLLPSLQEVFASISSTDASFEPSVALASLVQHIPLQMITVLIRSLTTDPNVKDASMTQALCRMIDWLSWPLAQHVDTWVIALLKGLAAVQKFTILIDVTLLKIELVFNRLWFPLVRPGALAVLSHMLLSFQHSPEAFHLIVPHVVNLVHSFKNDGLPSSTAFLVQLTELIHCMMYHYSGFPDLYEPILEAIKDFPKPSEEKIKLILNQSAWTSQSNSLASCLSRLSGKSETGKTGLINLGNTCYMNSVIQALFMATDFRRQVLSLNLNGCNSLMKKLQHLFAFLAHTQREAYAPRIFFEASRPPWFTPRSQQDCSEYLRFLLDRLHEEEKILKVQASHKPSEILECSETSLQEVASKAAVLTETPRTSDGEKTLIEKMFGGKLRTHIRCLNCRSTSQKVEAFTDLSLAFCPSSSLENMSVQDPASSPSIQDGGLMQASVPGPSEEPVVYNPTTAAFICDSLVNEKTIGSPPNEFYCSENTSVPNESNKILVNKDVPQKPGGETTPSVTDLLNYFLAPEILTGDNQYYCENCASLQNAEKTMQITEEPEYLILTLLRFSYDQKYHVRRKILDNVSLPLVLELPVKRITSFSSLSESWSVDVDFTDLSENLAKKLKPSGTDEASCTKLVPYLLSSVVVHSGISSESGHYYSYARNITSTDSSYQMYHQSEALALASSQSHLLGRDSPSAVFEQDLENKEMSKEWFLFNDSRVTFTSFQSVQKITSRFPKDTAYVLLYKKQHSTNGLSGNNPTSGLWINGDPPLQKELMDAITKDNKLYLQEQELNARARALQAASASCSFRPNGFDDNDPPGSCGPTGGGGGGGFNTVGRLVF
Method in brief: as §1

[4] = molecular target: T3, USP39 (UniProt Q53GS9)
T3 sequence (whole entry): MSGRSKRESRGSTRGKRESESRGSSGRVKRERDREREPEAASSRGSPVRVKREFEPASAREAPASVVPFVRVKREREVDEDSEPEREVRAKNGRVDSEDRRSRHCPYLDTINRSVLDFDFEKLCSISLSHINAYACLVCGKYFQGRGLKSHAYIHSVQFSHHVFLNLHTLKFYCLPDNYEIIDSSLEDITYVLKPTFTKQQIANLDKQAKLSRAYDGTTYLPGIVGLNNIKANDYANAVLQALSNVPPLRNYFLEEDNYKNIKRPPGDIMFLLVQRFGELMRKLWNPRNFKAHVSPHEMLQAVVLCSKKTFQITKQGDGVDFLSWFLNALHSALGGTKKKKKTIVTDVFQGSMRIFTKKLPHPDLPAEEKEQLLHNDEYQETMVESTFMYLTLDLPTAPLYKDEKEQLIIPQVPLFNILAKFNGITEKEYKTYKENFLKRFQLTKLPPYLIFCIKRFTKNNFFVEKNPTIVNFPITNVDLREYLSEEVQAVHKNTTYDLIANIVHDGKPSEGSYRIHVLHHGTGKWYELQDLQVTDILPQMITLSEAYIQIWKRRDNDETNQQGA
Method in brief: as §1

[5] = molecular target: T4, USP4 (UniProt Q13107)
T4 sequence (whole entry): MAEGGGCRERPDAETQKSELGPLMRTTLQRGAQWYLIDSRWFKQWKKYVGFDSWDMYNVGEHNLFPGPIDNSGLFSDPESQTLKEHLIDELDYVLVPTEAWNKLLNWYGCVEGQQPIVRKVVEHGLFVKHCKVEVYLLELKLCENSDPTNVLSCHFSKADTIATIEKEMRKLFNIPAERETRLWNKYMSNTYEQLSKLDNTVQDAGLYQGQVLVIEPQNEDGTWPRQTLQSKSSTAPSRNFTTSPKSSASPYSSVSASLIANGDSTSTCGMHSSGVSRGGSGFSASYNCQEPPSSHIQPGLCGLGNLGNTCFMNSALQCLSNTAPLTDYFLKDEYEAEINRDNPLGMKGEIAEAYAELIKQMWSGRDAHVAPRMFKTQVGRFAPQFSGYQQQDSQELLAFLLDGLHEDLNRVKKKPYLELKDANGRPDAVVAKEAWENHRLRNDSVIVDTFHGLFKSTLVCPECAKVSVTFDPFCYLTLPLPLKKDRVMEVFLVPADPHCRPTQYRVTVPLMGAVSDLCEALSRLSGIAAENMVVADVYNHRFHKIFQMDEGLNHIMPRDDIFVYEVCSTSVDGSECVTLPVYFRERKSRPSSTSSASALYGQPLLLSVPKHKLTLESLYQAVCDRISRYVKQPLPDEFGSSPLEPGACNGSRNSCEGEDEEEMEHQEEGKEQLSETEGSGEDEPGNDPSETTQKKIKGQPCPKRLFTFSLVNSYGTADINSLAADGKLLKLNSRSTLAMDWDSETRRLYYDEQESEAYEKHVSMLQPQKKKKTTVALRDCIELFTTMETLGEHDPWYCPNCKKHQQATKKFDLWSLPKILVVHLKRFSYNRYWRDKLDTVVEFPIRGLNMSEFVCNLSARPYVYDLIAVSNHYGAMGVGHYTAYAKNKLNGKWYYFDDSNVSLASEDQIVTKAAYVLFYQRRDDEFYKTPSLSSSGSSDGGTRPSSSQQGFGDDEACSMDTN
Method in brief: as §1

Measured: log2 ratio of Biotin-Ahx-Ub-VS probe labelling

Chain of USP34 (Q70CQ2 whole entry, the tested form may be a part): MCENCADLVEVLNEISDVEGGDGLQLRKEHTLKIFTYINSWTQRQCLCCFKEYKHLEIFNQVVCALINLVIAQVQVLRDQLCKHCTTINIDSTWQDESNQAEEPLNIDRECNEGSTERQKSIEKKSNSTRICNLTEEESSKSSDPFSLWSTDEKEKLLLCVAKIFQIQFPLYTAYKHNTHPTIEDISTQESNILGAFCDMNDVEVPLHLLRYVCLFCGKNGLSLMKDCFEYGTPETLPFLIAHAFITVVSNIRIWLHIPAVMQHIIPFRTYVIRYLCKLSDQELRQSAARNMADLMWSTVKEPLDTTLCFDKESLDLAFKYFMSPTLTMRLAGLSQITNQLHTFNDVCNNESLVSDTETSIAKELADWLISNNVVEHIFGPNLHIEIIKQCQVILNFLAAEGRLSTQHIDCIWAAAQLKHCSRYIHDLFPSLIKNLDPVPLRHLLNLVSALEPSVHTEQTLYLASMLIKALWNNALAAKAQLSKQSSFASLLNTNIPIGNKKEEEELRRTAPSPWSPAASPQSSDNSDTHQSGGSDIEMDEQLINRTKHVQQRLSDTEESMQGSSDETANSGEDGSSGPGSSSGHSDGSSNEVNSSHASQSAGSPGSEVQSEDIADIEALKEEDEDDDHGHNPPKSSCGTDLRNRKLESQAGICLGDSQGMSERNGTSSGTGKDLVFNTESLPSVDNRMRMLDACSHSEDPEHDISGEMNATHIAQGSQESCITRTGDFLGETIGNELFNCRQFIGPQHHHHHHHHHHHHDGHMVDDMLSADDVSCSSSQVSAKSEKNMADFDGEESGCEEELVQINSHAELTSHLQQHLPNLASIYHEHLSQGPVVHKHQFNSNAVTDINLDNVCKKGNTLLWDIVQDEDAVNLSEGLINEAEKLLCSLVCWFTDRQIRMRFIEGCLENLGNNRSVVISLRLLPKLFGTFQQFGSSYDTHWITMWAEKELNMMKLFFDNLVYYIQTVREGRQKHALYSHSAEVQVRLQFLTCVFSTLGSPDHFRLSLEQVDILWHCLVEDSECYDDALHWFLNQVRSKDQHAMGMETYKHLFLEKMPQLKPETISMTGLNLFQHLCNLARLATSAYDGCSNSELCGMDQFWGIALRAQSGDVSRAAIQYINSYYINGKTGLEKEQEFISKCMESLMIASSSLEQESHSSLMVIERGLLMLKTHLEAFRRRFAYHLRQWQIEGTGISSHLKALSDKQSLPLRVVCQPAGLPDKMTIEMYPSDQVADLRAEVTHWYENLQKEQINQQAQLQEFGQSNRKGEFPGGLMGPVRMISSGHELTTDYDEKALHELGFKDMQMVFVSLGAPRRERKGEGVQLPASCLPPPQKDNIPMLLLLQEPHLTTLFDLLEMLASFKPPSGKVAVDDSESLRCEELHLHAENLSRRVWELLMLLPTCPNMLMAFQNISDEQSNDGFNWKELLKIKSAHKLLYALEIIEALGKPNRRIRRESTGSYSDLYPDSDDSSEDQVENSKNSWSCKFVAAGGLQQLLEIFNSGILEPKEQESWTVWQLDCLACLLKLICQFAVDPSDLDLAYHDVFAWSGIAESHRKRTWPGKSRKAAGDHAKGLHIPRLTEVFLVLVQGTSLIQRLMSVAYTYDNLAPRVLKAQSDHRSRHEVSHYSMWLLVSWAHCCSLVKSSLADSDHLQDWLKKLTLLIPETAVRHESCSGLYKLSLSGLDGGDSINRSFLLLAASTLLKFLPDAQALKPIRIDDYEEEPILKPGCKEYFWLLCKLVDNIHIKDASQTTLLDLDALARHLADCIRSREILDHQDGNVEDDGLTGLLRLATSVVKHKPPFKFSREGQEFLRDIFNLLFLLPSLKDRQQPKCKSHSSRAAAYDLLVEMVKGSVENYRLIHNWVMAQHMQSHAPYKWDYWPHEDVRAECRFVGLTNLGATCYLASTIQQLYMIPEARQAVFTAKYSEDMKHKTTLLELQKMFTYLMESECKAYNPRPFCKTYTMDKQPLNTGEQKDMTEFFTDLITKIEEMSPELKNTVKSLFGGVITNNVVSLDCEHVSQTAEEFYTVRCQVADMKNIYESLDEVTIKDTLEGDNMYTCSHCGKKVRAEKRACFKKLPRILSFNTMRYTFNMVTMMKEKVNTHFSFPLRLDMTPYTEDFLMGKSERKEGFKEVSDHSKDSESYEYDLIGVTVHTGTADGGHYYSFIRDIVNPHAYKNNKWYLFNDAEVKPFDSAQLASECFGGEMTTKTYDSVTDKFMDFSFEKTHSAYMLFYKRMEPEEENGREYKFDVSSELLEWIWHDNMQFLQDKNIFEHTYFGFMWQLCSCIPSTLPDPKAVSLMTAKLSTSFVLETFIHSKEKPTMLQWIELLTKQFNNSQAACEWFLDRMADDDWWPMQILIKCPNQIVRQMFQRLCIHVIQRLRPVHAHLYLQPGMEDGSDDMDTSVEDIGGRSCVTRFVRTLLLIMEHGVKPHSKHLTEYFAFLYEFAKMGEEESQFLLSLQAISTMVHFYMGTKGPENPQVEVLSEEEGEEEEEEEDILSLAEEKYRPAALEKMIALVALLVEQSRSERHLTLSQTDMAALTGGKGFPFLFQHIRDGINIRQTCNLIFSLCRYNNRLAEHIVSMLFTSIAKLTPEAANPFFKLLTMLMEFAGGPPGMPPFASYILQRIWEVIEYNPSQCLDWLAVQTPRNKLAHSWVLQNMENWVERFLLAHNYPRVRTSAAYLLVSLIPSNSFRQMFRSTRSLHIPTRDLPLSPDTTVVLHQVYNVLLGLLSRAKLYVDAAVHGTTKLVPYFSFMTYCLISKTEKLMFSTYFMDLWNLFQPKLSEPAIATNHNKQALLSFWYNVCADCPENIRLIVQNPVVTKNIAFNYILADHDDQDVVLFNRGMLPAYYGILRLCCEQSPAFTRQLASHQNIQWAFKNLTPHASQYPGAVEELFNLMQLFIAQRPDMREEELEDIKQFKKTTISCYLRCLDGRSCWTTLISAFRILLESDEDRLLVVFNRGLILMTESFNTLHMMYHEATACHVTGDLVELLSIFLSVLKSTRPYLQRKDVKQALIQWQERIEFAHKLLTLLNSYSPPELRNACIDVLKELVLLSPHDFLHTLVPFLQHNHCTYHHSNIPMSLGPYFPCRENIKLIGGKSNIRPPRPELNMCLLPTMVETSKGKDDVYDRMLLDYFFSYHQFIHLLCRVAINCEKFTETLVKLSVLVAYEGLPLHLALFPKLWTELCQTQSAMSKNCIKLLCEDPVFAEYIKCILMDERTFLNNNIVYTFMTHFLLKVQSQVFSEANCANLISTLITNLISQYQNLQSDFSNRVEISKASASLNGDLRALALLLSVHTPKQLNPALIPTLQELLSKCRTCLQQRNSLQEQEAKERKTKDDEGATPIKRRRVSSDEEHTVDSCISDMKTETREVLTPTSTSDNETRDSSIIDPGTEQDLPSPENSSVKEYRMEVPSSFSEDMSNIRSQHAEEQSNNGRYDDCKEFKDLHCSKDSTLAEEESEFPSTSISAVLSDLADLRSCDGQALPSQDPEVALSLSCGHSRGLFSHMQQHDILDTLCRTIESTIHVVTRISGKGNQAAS

CCN(C(=O)CCl)C1CCCCC1
inactive: [1] -0.106 | [2] -0.191 | [3] 0.143 | [4] 0.059 | [5] 0.182

From the supplement of paper PMC11732987, “Enantioselective OTUD7B fragment discovery through chemoproteomics screening and high-throughput optimisation” (Communications Chemistry, 2025)
